According to PubChem BioAssay (Tox21):
Inconclusive results are not listed. Activity calls are given as the source filed them. The call rests on the fitted dose curve; in most records, active means well fitted curve in the direction sought with a large enough effect in the repeat runs; inconclusive means weak or mixed curves; inactive means no such curve, though single readings can be large; an effect the other way counts as inactive or inconclusive.

Tests used:
[1] = target: Cytochrome P450 2D6 (Homo sapiens) (UniProt P10635); test: Cytochrome P450 Family 2 Subfamily D Member 6 (CYP2D6) small molecule antagonists: luciferase reporter qHTS assay (AID 1671196); further: nearly all actives have a fitted effect of over 50% in size; on activity change, negative = inhibition: series mostly up to about 120 µM
Method in brief: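 P450-Glo format: CYP2D6 converts a proluciferin substrate to luciferin in an NADPH-driven reaction lasting 1 h at room temperature. Light output, proportional to CYP2D6 activity, reflects interference by test chemicals.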

[2] = target: Cytochrome P450 2C19 (Homo sapiens) (UniProt P33261); test: Cytochrome P450 Family 2 Subfamily C Member 19 (CYP2C19) small molecule antagonists: luciferase reporter qHTS assay (AID 1671197); further: nearly all actives have a fitted effect of over 65% in size; on activity change, negative = inhibition: series mostly up to about 120 µM
Method in brief: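 CYP2C19 P450-Glo, 1536-well qHTS. Cpd + enzyme/proluciferin substrate 10 min RT; + NADPH regen, 37C 1 h; stop with luciferin detection reagent, 20 min RT, luminescence (RLU). Pos ctrl ketoconazole.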

[3] = target: Cytochrome P450 2C9 (Homo sapiens) (UniProt P11712); test: Cytochrome P450 Family 2 Subfamily C Member 9 (CYP2C9) small molecule antagonists: luciferase reporter qHTS assay (AID 1671198); further: nearly all actives have a fitted effect of over 50% in size; on activity change, negative = inhibition: series mostly up to about 120 µM
Method in brief: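 P450-Glo proluciferin substrate with CYP2C9 enzyme; 10 min RT preincubation, then NADPH regeneration 1 h at 37C; luciferin detection reagent 20 min RT, luminescence in relative luminescence units.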

[4] = target: Cytochrome P450 1A2 (Homo sapiens) (UniProt P05177); test: Cytochrome P450 Family 1 Subfamily A Member 2 (CYP1A2) small molecule antagonists: luciferase reporter qHTS assay (AID 1671199); further: nearly all actives have a fitted effect of over 50% in size; on activity change, negative = inhibition: series mostly up to about 120 µM
Method in brief: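 Inhibition of CYP1A2 conversion of proluciferin to luciferin, detected by luminescence. Reaction run 1 h at room temperature with NADPH regeneration after brief compound preincubation.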

[5] = target: Voltage-gated inwardly rectifying potassium channel KCNH2 (Homo sapiens) (UniProt Q12809); test: Human Ether-a-go-go-Related Gene (hERG) channel small molecule antagonists: fluorescence cell-based qHTS assay (AID 1671200); further: nearly all actives have a fitted effect of over 50% in size; on activity change, negative = inhibition: series mostly up to about 77 µM
Method in brief: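 Thallium flux as potassium surrogate: FluxOR II dye loaded 1 h at room temperature into hERG-expressing U2OS cells, then stimulus buffer added after 10 min. Kinetic 480 nm excitation/540 nm emission read, 2 min.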

[6] = target: Cytochrome P450 3A4 (Homo sapiens) (UniProt P08684); test: Cytochrome P450 Family 3 Subfamily A Member 4 (CYP3A4) small molecule antagonists: luciferase reporter qHTS assay (AID 1671201); further: nearly all actives have a fitted effect of over 50% in size; on activity change, negative = inhibition: series mostly up to about 120 µM
Method in brief: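 Recombinant human CYP3A4 converts a proluciferin substrate to luciferin over 1 h at room temperature after NADPH regeneration solution is added (compound preincubated 10 min); detection reagent stops reaction, luminescence read 20 min later as relative units.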
On the % scale 0 is the no-effect control and ±100 the full control effect; potency means the concentration at half of the fitted maximal effect.

Chain of Cytochrome P450 2D6 (Homo sapiens) (P10635 whole entry, looked up): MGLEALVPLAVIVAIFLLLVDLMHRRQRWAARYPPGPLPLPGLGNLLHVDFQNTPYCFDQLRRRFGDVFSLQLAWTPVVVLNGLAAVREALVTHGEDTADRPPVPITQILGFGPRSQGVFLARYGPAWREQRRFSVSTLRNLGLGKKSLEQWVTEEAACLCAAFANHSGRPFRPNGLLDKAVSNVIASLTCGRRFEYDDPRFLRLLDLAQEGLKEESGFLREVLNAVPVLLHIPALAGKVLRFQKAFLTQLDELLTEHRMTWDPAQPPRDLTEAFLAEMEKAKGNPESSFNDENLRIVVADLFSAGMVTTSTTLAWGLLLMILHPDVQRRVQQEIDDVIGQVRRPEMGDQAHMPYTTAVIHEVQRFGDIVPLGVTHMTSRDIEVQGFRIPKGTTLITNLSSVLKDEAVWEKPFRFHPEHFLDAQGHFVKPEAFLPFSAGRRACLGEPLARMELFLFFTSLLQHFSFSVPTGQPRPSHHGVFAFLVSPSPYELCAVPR
Chain of Cytochrome P450 2C9 (Homo sapiens) (P11712 whole entry, looked up): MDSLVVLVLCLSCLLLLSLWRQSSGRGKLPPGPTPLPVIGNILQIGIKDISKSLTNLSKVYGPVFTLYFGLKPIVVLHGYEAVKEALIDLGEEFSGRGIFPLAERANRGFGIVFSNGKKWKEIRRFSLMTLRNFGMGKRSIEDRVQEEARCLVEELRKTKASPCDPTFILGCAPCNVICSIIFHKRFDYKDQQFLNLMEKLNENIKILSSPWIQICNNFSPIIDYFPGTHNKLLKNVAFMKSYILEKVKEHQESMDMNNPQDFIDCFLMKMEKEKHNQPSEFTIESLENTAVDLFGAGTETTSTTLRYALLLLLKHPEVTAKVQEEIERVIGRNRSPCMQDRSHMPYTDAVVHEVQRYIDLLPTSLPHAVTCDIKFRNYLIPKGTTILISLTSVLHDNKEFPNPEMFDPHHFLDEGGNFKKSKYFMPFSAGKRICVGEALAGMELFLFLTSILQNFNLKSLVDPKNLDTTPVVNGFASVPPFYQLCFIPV
Chain of Cytochrome P450 3A4 (Homo sapiens) (P08684 whole entry, looked up): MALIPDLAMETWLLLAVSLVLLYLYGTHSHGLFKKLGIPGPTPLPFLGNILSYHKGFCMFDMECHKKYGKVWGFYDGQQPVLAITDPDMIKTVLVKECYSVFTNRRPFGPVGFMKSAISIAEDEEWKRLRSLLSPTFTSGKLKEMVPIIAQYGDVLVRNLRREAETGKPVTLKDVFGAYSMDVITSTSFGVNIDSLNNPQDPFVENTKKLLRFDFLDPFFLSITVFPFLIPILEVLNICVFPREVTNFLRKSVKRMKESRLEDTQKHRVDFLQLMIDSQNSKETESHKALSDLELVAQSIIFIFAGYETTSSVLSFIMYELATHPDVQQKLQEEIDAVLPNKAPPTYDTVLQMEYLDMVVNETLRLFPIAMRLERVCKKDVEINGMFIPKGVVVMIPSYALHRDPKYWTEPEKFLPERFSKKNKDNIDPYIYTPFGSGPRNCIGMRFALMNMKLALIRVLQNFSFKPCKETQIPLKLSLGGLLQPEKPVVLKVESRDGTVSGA
Chain of Voltage-gated inwardly rectifying potassium channel KCNH2 (Homo sapiens) (Q12809 whole entry, looked up): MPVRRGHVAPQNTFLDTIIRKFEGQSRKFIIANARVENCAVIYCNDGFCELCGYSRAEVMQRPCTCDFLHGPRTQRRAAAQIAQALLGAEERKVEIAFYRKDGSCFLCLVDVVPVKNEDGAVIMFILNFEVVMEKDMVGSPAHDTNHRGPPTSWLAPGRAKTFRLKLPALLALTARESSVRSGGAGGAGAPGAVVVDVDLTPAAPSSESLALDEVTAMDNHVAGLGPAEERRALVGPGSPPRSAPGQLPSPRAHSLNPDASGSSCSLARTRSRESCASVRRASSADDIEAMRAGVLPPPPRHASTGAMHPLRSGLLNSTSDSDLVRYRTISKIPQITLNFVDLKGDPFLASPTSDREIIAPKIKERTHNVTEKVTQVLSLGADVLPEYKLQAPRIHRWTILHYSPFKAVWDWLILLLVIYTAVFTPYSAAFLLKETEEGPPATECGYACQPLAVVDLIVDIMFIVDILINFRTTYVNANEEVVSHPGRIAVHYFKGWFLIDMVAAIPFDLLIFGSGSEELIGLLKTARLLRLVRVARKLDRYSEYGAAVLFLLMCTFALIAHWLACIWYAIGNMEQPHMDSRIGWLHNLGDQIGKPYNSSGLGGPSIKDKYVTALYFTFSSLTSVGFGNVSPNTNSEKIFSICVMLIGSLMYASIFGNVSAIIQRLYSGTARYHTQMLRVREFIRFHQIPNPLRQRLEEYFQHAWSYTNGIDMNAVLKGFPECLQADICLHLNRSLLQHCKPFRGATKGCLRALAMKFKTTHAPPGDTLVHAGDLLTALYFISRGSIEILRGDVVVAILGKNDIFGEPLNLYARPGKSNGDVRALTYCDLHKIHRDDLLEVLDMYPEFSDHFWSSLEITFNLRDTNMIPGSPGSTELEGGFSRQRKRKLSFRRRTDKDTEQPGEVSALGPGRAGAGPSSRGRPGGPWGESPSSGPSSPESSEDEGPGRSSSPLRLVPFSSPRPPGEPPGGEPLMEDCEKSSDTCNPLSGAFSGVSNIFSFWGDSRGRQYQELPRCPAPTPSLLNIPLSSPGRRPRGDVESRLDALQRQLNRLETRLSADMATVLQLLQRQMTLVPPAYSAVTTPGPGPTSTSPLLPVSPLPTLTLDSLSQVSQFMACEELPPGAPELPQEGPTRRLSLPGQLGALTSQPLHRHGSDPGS
Chain of Cytochrome P450 2C19 (Homo sapiens) (P33261 whole entry, looked up): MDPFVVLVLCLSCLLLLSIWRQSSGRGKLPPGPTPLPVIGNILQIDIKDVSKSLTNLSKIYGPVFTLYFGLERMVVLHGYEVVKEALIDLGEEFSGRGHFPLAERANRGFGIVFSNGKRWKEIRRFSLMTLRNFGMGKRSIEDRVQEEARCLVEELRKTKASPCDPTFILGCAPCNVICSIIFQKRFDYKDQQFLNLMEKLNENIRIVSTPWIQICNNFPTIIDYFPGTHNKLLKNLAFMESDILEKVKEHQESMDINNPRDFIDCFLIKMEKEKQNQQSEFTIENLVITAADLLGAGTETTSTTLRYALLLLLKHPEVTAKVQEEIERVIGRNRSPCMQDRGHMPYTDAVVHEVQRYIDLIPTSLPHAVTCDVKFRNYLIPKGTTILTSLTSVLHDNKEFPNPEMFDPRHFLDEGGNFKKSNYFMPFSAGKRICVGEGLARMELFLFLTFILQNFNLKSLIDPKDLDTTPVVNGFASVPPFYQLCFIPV
Chain of Cytochrome P450 1A2 (Homo sapiens) (P05177 whole entry, looked up): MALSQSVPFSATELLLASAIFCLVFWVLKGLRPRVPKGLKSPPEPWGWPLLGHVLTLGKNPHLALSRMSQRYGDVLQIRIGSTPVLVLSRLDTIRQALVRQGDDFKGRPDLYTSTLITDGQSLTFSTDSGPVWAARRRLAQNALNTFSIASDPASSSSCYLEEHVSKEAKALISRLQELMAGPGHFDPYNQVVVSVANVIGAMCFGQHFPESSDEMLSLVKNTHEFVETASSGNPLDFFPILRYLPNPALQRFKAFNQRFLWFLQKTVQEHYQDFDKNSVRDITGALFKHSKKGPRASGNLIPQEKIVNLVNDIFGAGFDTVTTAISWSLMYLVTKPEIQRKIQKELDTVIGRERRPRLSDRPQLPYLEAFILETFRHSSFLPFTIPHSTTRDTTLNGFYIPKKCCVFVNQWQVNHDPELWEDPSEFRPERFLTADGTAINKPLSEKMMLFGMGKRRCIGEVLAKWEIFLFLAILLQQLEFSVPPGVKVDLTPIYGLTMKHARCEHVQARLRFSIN

C=CC(C)(CCC=C(C)C)OC(=O)C(C)C (stereo not given)
inactive: Potency [1] | Potency [4] | Potency [5]
active: Potency [2] 71 µM | Potency [3] 39.9 µM | Potency [6] 63.3 µM

O=Cc1ccc(C(=O)O)cc1
inactive: Potency [1] | Potency [2] | Potency [3] | Potency [4] | Potency [5] | Potency [6]

CC1(C)C(=O)C(C)(C)C1=O
inactive: Potency [1] | Potency [2] | Potency [3] | Potency [4] | Potency [5] | Potency [6]

CC(=O)c1ccc2ccc3ccccc3c2c1
active: Potency [2] 22.3 µM | Potency [3] 12.6 µM | Potency [4] 1.12 µM | Potency [6] 39.7 µM
inactive: Potency [1] | Potency [5]

CCN(CC)CC(=O)Oc1ccc(NC(C)=O)cc1
inactive: Potency [1] | Potency [2] | Potency [3] | Potency [4] | Potency [5] | Potency [6]

CCOC(=O)CN1CCCC1=O
inactive: Potency [1] | Potency [2] | Potency [3] | Potency [4] | Potency [5] | Potency [6]

CC(C)c1cc(C(C)C)cc(C(C)C)c1
inactive: Potency [1] | Potency [2] | Potency [3] | Potency [4] | Potency [5] | Potency [6]

c1cc2ccc3ccc4ccc5cccc6c(c1)c2c3c4c56
active: Potency [4] 0.2 µM
inactive: activity change, negative = inhibition [1] 0.702% [at 4.07 µM] | activity change, negative = inhibition [2] -3.91% [at 4.07 µM] | activity change, negative = inhibition [3] -14.6% [at 4.07 µM] | activity change, negative = inhibition [5] 0.437% [at 2.72 µM] | activity change, negative = inhibition [6] -22.2% [at 4.07 µM]

Cc1nnc(C(=O)NC(C)(C)c2nc(C(=O)NCc3ccc(F)cc3)c(O)c(=O)n2C)o1
inactive: Potency [1] | Potency [2] | Potency [3] | Potency [4] | Potency [6]

NC[C@H]1O[C@H](O[C@H]2[C@H](O)[C@@H](O[C@H]3O[C@H](CO)[C@@H](O)[C@H](N)[C@H]3O)[C@H](N)C[C@@H]2N)[C@H](N)[C@@H](O)[C@@H]1O
inactive: activity change, negative = inhibition [1] 0.727% [at 23.6 µM] | activity change, negative = inhibition [2] 39.5% [at 23.6 µM] | activity change, negative = inhibition [3] 16.5% [at 23.6 µM] | activity change, negative = inhibition [5] 1.37% [at 15.8 µM] | activity change, negative = inhibition [6] 6.04% [at 23.6 µM]

CC(O)C(CO)C(C)O (stereo not given)
active: Potency [2] 80.6 µM | Potency [4] 32.1 µM
inactive: Potency [1] | Potency [3] | Potency [5] | Potency [6]

Cc1cc(O)c(Cl)cc1C
inactive: Potency [1] | Potency [3] | Potency [5] | Potency [6]
active: Potency [2] 71 µM | Potency [4] 25.2 µM

O=S(=O)(O)CC(O)CCl (stereo not given)
inactive: Potency [1] | Potency [2] | Potency [3] | Potency [4] | Potency [5] | Potency [6]

CO/N=C(\C(=O)O)c1csc(NC(=O)CCl)n1
inactive: Potency [1] | Potency [2] | Potency [3] | Potency [4] | Potency [5] | Potency [6]

COC(=O)c1ccccc1Cl
inactive: Potency [1] | Potency [2] | Potency [3] | Potency [4] | Potency [5] | Potency [6]

CCCC(=O)OC
inactive: Potency [1] | Potency [2] | Potency [3] | Potency [4] | Potency [5] | Potency [6]

O=C[C@@H](O)[C@H](O)[C@H](O)CO
inactive: Potency [1] | Potency [2] | Potency [3] | Potency [4] | Potency [5] | Potency [6]

O=C1CC2(CCCC2)CC(=O)N1CCNCC1COc2ccccc2O1 (stereo not given)
active: Potency [1] 0.309 µM | Potency [5] 19 µM
inactive: Potency [2] | Potency [3]

CCC(C)c1nccnc1OC (stereo not given)
inactive: Potency [1] | Potency [2] | Potency [3] | Potency [5] | Potency [6]

O=c1[nH]c(=O)c2cn[nH]c2[nH]1
inactive: Potency [1] | Potency [2] | Potency [3] | Potency [4] | Potency [5] | Potency [6]

CC(=O)c1ccc(O)c(C(N)=O)c1
inactive: Potency [1] | Potency [2] | Potency [3] | Potency [4] | Potency [5] | Potency [6]

CCCCCCC(O)CO (stereo not given)
inactive: Potency [1] | Potency [2] | Potency [3] | Potency [4] | Potency [5] | Potency [6]

CC/C=C\CCCCCCCCCCOC(C)=O
inactive: Potency [1] | Potency [2] | Potency [3] | Potency [4] | Potency [5] | Potency [6]

CCCC[O][Al]([O]CCCC)[O]CCCC
inactive: Potency [1] | Potency [2] | Potency [3] | Potency [4] | Potency [5] | Potency [6]

N#CC1(N)CCCCC1
inactive: Potency [1] | Potency [2] | Potency [3] | Potency [4] | Potency [5] | Potency [6]

CNC(=O)c1c(I)c(NC(C)=O)c(I)c(C(=O)O)c1I
inactive: Potency [1] | Potency [2] | Potency [3] | Potency [5] | Potency [6]

CCCCCCCCCCCCCC(=O)OCC
inactive: Potency [1] | Potency [2] | Potency [3] | Potency [5] | Potency [6]

C=CCCCCCCCCCCCCCC
inactive: activity change, negative = inhibition [1] -17.7% [at 23.6 µM] | activity change, negative = inhibition [3] -3.74% [at 23.6 µM] | activity change, negative = inhibition [5] 4.07% [at 15.8 µM] | activity change, negative = inhibition [6] -5.46% [at 23.6 µM]
active: Potency [2] 18.6 µM

CCCCCCCCOCCC#N
inactive: Potency [1] | Potency [2] | Potency [3] | Potency [5] | Potency [6]

CCCCc1ccc(Cl)cc1
inactive: Potency [1] | Potency [2] | Potency [3] | Potency [5] | Potency [6]

C=CC(=O)OCCOCCOCC
inactive: Potency [1] | Potency [2] | Potency [3] | Potency [5] | Potency [6]

BrCCOc1ccccc1
inactive: Potency [3] | Potency [5] | Potency [6]
active: Potency [1] 56.6 µM | Potency [2] 89.6 µM
